Results as given in PubChem BioAssay (Tox21).
Values joined by “and” are separate entries in the source; they are usually repeats but may differ in a detail not shown here. Identical values can stand only once. Results filed as inconclusive are left out. Where a call stands in place of a potency, no number is given. Some structures have more than one record in an assay (separate samples or runs), and their calls can disagree. Active and inactive are the calls of the source. Unless noted, calls follow the shape of the dose curve; as a rule, active = well fitted curve in the direction sought with a large enough effect in the repeat runs; inconclusive = weak or mixed curves; inactive = no such curve, though single readings can be large; an effect the other way counts as inactive or inconclusive.

How the values were obtained:
[1] = qHTS assay to identify aromatase inhibitors - cell viability counter screen (AID 743084);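 also: cells stimulated with testosterone during compound exposure; nearly all actives have a fitted effect of over 55% in size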; also: potency is read from the fitted curve at half-maximal effect
[2] = target: Aryl hydrocarbon receptor (Homo sapiens) (UniProt P35869); assay: qHTS assay to identify small molecule that activate the aryl hydrocarbon receptor (AhR) signaling pathway (AID 743085);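 also: HG2L7.5c1 human HepG2 liver cells with stably integrated DRE-driven firefly reporter; series mostly up to about 70 µM; nearly all actives have a fitted effect of over 15% in size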
Chain of Aryl hydrocarbon receptor (Homo sapiens) (P35869 whole entry, looked up): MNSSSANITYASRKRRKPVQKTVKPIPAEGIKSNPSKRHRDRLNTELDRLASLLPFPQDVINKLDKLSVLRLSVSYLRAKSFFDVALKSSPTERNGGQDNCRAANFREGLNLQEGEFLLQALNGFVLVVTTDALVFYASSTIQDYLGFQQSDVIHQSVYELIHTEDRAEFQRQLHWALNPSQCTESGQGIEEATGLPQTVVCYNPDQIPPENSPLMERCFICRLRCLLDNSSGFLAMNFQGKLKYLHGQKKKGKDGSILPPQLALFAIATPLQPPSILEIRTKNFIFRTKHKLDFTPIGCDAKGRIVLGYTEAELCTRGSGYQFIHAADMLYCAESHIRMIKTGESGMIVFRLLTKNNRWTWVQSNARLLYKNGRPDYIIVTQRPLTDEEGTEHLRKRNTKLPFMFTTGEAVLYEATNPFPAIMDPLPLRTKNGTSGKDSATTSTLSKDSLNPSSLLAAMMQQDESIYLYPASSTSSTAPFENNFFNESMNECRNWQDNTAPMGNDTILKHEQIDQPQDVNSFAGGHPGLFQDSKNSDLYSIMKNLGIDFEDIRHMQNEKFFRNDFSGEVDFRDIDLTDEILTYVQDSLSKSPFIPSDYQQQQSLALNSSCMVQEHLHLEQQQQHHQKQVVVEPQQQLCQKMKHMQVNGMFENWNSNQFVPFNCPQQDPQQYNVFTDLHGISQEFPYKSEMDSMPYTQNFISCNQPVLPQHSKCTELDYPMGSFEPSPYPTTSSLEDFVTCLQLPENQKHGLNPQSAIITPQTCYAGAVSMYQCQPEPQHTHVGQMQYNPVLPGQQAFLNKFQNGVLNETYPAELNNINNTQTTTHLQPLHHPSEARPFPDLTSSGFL
Outline: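 Cell line HG2L7.5c1 (human hepatoma, 20× DRE-luc). Plated, 5 h 37C, compound/DMSO added, 24 h 37C. CellTiter-Fluor 30 min 37C → fluorescence; then ONE-Glo 30 min RT → luminescence.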

[3] = target: Peroxisome proliferator-activated receptor gamma (Homo sapiens) (UniProt P37231); assay: qHTS assay to identify small molecule antagonists of the peroxisome proliferator-activated receptor gamma (PPARg) signaling pathway (AID 743191; calls by dose curve; also: series mostly up to about 63 µM; nearly all actives have a fitted effect of over 30% in size)
Chain of Peroxisome proliferator-activated receptor gamma (Homo sapiens) (P37231 whole entry, looked up): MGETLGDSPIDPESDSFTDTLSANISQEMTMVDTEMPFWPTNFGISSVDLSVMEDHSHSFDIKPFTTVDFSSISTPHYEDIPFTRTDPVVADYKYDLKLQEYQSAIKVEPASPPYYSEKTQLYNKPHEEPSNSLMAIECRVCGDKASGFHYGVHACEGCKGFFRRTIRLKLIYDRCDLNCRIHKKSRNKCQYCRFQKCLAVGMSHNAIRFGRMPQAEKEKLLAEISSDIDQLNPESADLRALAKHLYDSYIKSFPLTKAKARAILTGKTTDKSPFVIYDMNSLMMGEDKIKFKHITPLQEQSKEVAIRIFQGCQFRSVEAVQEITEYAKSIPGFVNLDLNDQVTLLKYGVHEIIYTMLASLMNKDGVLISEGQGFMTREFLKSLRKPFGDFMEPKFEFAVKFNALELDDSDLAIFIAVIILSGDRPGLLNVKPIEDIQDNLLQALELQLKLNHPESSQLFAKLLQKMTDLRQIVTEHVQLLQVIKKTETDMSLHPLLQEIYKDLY
Outline: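 GeneBLAzer PPARg UAS-bla HEK293H cells, 5 h post-plating, exposed to compounds 17 h at 37C. LiveBLAzer B/G FRET substrate added for 1 h at room temperature; beta-lactamase reporter read by fluorescence intensity.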

[4] = qHTS assay to identify small molecule antagonists of the peroxisome proliferator-activated receptor gamma (PPARg) signaling pathway - cell viability counter screen (AID 743194); settings: Potency: co-treated with 50 nM rosiglitazone unless noted; also: nearly all actives have a fitted effect of over 55% in size; also: potency is read from the fitted curve at half-maximal effect
Outline: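 Cytotoxicity counter screen in PPARg-bla HEK293H cells, same wells as reporter assay. Compounds plus 50 nM rosiglitazone (final) for 17 h at 37 C, then viability read by CellTiter-Glo luminescence.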

[5] = qHTS assay for small molecule agonists of the antioxidant response element (ARE) signaling pathway (AID 743202; active = well fitted activation curve with a large enough effect in the signal ratio in the repeat runs, not every such curve was filed as active; the % refers to the signal ratio)
Outline: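 ARE-bla HepG2 cells (beta-lactamase reporter under the antioxidant response element), plated 5 hours, then exposed to compounds 16 hours at 37 C. LiveBLAzer B/G FRET substrate added for 2 hours at room temperature; fluorescence intensity read.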

[6] = qHTS assay for small molecule agonists of the antioxidant response element (ARE) signaling pathway - cell viability counter screen (AID 743203; calls by dose curve; also: nearly all actives have a fitted effect of over 55% in size; also: potency is read from the fitted curve at half-maximal effect)
Outline: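 Cells (ARE-bla HepG2, 2,000/well) receive DMSO-dissolved compounds after a 5 hrs rest. Plates incubate 16 hrs at 37C/5% CO2. CellTiter-Glo luminescence is then recorded after 30 min at room temperature.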

[7] = qHTS assay for small molecule activators of the heat shock response signaling pathway - cell viability counter screen (AID 743209); also: nearly all actives have a fitted effect of over 50% in size
Outline: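 Quantitative HTS format, Tox21 10K library. HeLa cells carrying an HSE-driven beta-lactamase reporter were treated 5 h at 37 C, then assessed for viability by CellTiter-Glo luminescence.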

[8] = qHTS assay for small molecule activators of the heat shock response signaling pathway (AID 743210; active = well fitted activation curve with a large enough effect in the signal ratio in the repeat runs, with a control signal flat, not every such curve was filed as active; the % refers to the signal ratio; also: series mostly up to about 63 µM)
Outline: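 HSE-bla HeLa cells (beta-lactamase reporter under heat shock response elements), plated overnight, then exposed to compounds 5 h at 37 C; LiveBLAzer B/G FRET substrate added, 2.5 h at room temperature, fluorescence intensity read.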

[9] = qHTS assay to identify small molecule agonists of the peroxisome proliferator-activated receptor delta (PPARd) signaling pathway - cell viability counter screen (AID 743211); also: nearly all actives have a fitted effect of over 55% in size; also: potency is read from the fitted curve at half-maximal effect
Outline: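 HEK293H PPARd-bla, 3000 cells/well; 5 h preincubation 37C/5% CO2; cpd in DMSO, 17 h 37C; B/G FRET substrate 2 h RT; CellTiter-Glo 30 min RT, luminescence.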

[10] = qHTS assay to identify small molecule antagonists of the peroxisome proliferator-activated receptor delta (PPARd) signaling pathway - cell viability counter screen (AID 743213); also: nearly all actives have a fitted effect of over 50% in size; also: potency is read from the fitted curve at half-maximal effect
Outline: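 HEK293H PPARd UAS-bla cells, 5 h pre-incubation, compound + L165041 300 nM final, 17 h 37 C; B/G FRET substrate 2 h RT; then CellTiter-Glo 30 min RT, luminescence.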

[11] = target: Peroxisome proliferator-activated receptor delta (Homo sapiens) (UniProt Q03181); assay: qHTS assay to identify small molecule antagonists of the peroxisome proliferator-activated receptor delta (PPARd) signaling pathway (AID 743215; active = well fitted inhibition curve with a large enough effect in the signal ratio in the repeat runs, not every such curve was filed as active; the % refers to the signal ratio;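 also: cells stimulated with agonist L165041 at 300 nM final during compound exposure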; also: potency is read from the fitted curve at half-maximal effect)
Chain of Peroxisome proliferator-activated receptor delta (Homo sapiens) (Q03181 whole entry, looked up): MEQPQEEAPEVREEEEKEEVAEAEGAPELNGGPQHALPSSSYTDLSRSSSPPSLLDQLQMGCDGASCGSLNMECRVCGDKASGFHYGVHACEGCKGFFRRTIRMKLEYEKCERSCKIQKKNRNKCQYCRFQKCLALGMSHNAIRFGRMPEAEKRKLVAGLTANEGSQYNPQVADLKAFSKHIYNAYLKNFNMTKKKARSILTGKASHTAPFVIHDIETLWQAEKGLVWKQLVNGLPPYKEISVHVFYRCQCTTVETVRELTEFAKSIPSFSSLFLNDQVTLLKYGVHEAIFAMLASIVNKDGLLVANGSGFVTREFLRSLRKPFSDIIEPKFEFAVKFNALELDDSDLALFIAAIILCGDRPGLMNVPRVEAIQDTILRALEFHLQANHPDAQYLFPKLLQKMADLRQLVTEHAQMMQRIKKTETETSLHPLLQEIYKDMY
Outline: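 Antagonist-mode beta-lactamase reporter screen: HEK293H cells with UAS-bla under PPARd control, stimulated by 300 nM L165041 (final) alongside test compound for 17 h at 37 C, then FRET fluorescence after 2 h substrate incubation.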

[12] = target: Vitamin D3 receptor (Homo sapiens) (UniProt P11473); assay: qHTS assay to identify small molecule agonists of the vitamin D receptor (VDR) signaling pathway (AID 743222; calls by dose curve)
Chain of Vitamin D3 receptor (Homo sapiens) (P11473 whole entry, looked up): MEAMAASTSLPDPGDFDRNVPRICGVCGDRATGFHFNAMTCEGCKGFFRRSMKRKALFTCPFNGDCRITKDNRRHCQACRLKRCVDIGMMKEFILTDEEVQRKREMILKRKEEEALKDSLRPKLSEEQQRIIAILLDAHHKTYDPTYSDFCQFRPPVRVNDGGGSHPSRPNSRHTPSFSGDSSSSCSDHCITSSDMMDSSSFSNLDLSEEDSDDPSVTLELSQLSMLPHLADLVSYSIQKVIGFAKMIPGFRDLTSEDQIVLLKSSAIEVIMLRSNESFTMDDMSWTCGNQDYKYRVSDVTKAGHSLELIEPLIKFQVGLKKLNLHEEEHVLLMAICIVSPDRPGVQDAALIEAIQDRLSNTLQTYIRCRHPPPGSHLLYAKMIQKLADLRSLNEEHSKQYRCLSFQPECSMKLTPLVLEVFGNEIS
Outline: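 Agonist activity measured in VDR-bla reporter cells. Exposure 16 h, 37C, 5% CO2; detection by B/G FRET substrate, 2 h RT.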

[13] = target: Vitamin D3 receptor (Homo sapiens) (UniProt P11473); assay: qHTS assay to identify small molecule antagonists of the vitamin D receptor (VDR) signaling pathway (AID 743223; active = well fitted inhibition curve with a large enough effect in the signal ratio in the repeat runs, not every such curve was filed as active; the % refers to the signal ratio)
Outline: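 Antagonist mode uses 1alpha,25-dihydroxyvitamin D3 at 3 nM final as stimulus. VDR-bla cells receive compounds in DMSO, incubate 16 h at 37C, then a beta-lactamase FRET substrate for 2 h at room temperature before fluorescence measurement.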

[14] = target: Peroxisome proliferator-activated receptor gamma (Homo sapiens) (UniProt P37231); assay: qHTS assay to identify small molecule agonists of the peroxisome proliferator-activated receptor gamma (PPARg) signaling pathway (AID 743094; active = well fitted activation curve with a large enough effect in the signal ratio in the repeat runs, not every such curve was filed as active; the % refers to the signal ratio; also: potency is read from the fitted curve at half-maximal effect)
Outline: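 Stably transfected HEK293H cells (GeneBLAzer PPARg UAS-bla) were incubated with test substances for 17 h at 37C after a 5 h pre-incubation; beta-lactamase activity was then detected by FRET substrate fluorescence.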

[15] = qHTS assay to identify small molecule agonists of the farnesoid-X-receptor (FXR) signaling pathway - cell viability counter screen (AID 743218); also: nearly all actives have a fitted effect of over 45% in size; also: potency is read from the fitted curve at half-maximal effect
Outline: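 In GeneBLAzer FXR-UAS-bla HEK 293T cells, compounds act for 16 h at 37 C. Cell viability is then scored in the reporter wells by CellTiter-Glo, 30 min at RT, luminescence.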

[16] = qHTS assay to identify small molecule that activate the aryl hydrocarbon receptor (AhR) signaling pathway - cell viability counter screen (AID 743086); also: nearly all actives have a fitted effect of over 45% in size; also: potency is read from the fitted curve at half-maximal effect
Outline: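 HepG2-AhR-luc (HG2L7.5c1) cells, 4000/well, treated 24 h at 37 C with compound; viability measured as CellTiter-Fluor fluorescence after 30 min in the same wells as the luciferase read.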

[17] = qHTS assay to identify small molecule antagonists of the farnesoid-X-receptor (FXR) signaling pathway - cell viability counter screen (AID 743221; active = well fitted cell-killing curve with a large enough effect in the repeat runs, not every such curve was filed as active; also: nearly all actives have a fitted effect of over 50% in size; also: potency is read from the fitted curve at half-maximal effect)
Outline: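 Luminescence from CellTiter-Glo measures cytotoxicity in GeneBLAzer FXR-UAS-bla HEK 293T cells. Cells were exposed to compounds with 50 uM chenodeoxycholic acid (final) for 16 h at 37 C, in wells also used for the reporter readout.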

[18] = target: Peroxisome proliferator-activated receptor delta (Homo sapiens) (UniProt Q03181); assay: qHTS assay to identify small molecule agonists of the peroxisome proliferator-activated receptor delta (PPARd) signaling pathway (AID 743212; calls by dose curve)
Outline: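 GeneBLAzer UAS-bla HEK293H cells carrying a PPARδ construct were exposed to compounds at 37 °C. Beta-lactamase activity was read by FRET fluorescence after 2 h at room temperature with LiveBLAzer B/G substrate.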

[19] = target: Bile acid receptor (Homo sapiens) (UniProt Q96RI1); assay: qHTS assay to identify small molecule antagonists of the farnesoid-X-receptor (FXR) signaling pathway (AID 743217; active = well fitted inhibition curve with a large enough effect in the signal ratio in the repeat runs, not every such curve was filed as active; the % refers to the signal ratio)
Chain of Bile acid receptor (Homo sapiens) (Q96RI1 whole entry, looked up): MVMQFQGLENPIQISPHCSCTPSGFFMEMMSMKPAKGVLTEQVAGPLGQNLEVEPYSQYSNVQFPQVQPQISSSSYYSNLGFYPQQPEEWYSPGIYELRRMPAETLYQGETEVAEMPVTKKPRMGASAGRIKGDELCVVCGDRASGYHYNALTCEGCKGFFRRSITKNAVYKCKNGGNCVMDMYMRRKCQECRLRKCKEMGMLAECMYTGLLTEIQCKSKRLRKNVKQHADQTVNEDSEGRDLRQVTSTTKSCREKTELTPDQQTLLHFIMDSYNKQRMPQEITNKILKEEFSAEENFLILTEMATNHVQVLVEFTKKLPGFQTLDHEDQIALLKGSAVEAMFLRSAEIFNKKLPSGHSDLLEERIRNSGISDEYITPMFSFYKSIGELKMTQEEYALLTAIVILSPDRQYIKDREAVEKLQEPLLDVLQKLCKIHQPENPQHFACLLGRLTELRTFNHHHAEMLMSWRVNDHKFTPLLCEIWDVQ
Outline: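 Beta-lactamase reporter under UAS control in HEK 293T cells; compound exposure 16 h at 37 °C in the presence of chenodeoxycholic acid (50 uM final); signal from B/G FRET substrate after 2 h at room temperature.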

Structure (SMILES) | Potency [1] | Potency [2] | Potency [3] | Potency [4] | Potency [5] | Potency [6] | Potency [7] | Potency [8] | Potency [9] | Potency [10] | Potency [11] | Potency [12] | Potency [13] | Potency [14] | Potency [15] | Potency [16] | Potency [17] | Potency [18] | Potency [19]
Cc1c([N+](=O)[O-])c(C)c([N+](=O)[O-])c(C(C)(C)C)c1[N+](=O)[O-] | inactive | inactive | inactive | inactive | inactive | inactive | inactive | inactive | inactive | inactive | inactive | inactive | inactive |  |  |  |  |  | 
CCC[CH2][Sn]([CH2]CCC)([CH2]CCC)[CH2]CCC | 43.3 µM (active) | inactive |  | 19.5 µM (active) |  | 15.4 µM (active) |  |  | 43.6 µM (active) |  | 15.5 µM (active) |  |  | 54.9 µM (active) | 49 µM (active) |  |  |  | 
CN(C)C(=S)SSC(=S)N(C)C | 944 nM (active) and 75.9 nM (active) and 54.5 nM (active) | inactive |  |  |  | 60.3 µM (active) and 13.7 µM (active) and 18.8 µM (active) | inactive |  | 76.5 nM (active) and 38.9 nM (active) and 188 nM (active) | 108 nM (active) and 30.9 nM (active) and 298 nM (active) |  | inactive |  |  | 121 nM (active) and 30.9 nM (active) and 841 nM (active) | inactive and 154 nM (active) | 121 nM (active) and 43.6 nM (active) and 237 nM (active) |  | 
CCCCN(CCCC)C(=S)[S-].CCCCN(CCCC)C(=S)[S-].[Ni+2] | inactive | inactive | inactive | inactive | inactive | inactive | inactive |  |  | inactive |  | inactive | inactive | inactive | inactive |  | inactive |  | 
CCOC(=O)CCN(SN(C)C(=O)Oc1cccc2c1OC(C)(C)C2)C(C)C | inactive |  |  | inactive | inactive | inactive | inactive |  |  |  |  |  |  | inactive | inactive | inactive | inactive | inactive | inactive
CN | inactive | inactive |  | inactive |  | inactive | inactive | inactive |  | inactive |  | inactive | inactive |  | inactive |  | inactive |  | 
N#Cc1c[nH]cc1-c1cccc2c1OC(F)(F)O2 | inactive |  |  | inactive | inactive | inactive | inactive |  |  |  |  | inactive |  | inactive | inactive | inactive | inactive | inactive | 
